DT40 TDP1 no CPT: qHTS for Inhibitors of human tyrosyl-DNA phosphodiesterase 1 (TDP1): qHTS in cells in absence of CPT; DT40 Tdp1-/- hTDP1 cells, no CPT, ATP luminescence, 48 h; Potency, µM (top dose mostly 46.2 µM), without a hit: at the highest dose activity change, negative = growth inhibition, actives largely listed as inhibitors; actives 15% (n = 420,000); AID 686978, 2013; also: potency is read from the fitted curve at half-maximal effect; nearly all actives have a fitted effect of over 55% in size
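Luminescent ATP content (CellTiter-Glo) served as the growth readout. Knockout chicken DT40 cells expressing human TDP1 were exposed to compounds without camptothecin for a minimum 48 hr at 37 °C.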
Gal4-VP16 FLuc: counter-screen for ROR gamma inhibitors: Gal4-VP16 reporter | Potency, µM (highest dose often 53.6 µM), for inactives: top-dose activity, negative = inhibition, usual class: inhibitors | actives 3.5% (n = 310,000) | AID 2546 | Drosophila S2 Gal4-VP16 UAS-luciferase, luminescence, 20 h;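 also: Gal4-VP16 expression switched on by copper sulfate through the metallothionein promoter; potency is read from the fitted curve at half-maximal effect; nearly all actives have a fitted effect of over 50% in size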
ELG1 repair inh: inhibitors of ELG1-dependent DNA repair in HEK293T cells. HEK293T ELG1-luciferase reporter, luminescence, 16 h; DNA damage induced by 5-fluorouridine. AID 504467. Potency, µM (top dose mostly 46.1 µM), for the others: at the top dose activity change, negative = inhibition, hits mostly inhibitors. actives 2.3% (n = 330,000); also: potency is read from the fitted curve at half-maximal effect; nearly all actives have a fitted effect of over 55% in size
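Reporter activity after DNA damage by 5-fluorouridine is monitored. Compound-treated cells incubate 16 hr at 37 °C, then ONE-Glo is added for 30 min before luminescence reading.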
IL1B secr inh: inhibitors of inflammasome signaling (IL-1 beta secretion); THP-1 LPS/ATP IL-1B secretion, AlphaLISA, 16 h; stronger effect = lower value; actives 4.7% (n = 360,000); activity change, % at 57.5 µM; in the data active = activity change below about -50%; inconclusive = mostly about -30% to -49%
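THP-1 cells pretreated 1 hr with compounds (up to 57.5 uM final), then stimulated with LPS (250 ng/mL final) plus ATP (1.25 mM final); secreted IL-1B measured by AlphaLISA after 16 hr, decreased signal indicating inhibition.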
TDP1 cell CPT: DT40-hTDP1 cell growth loss with CPT; chicken DT40 Tdp1-/-;hTDP1 cells + 20 nM CPT, ATP luminescence, 48 h; Potency, µM (series often up to 46.2 µM), for the others: at the top dose activity change, negative = growth inhibition, most hits filed as inhibitors; actives 12% (n = 420,000); also: potency is read from the fitted curve at half-maximal effect; nearly all actives have a fitted effect of over 55% in size
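Cell growth measured by CellTiter-Glo luminescence after a minimum 48 h, 37 C compound exposure with 20 nM CPT in Tdp1-knockout DT40 cells stably expressing hTDP1, seeded 400/well; qHTS titration format.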
RORg inh: ROR gamma (mouse) transcription inhibition | actives 5.4% (n = 310,000) | AID 2551 | Potency, µM (series often up to 53.6 µM), without a hit: at the highest dose activity change, negative = inhibition, most hits filed as inhibitors | Drosophila S2 Gal4-RORgamma UAS-luciferase reporter, 20 h; also: potency is read from the fitted curve at half-maximal effect; nearly all actives have a fitted effect of over 60% in size
Target sequence (P51450 whole entry, looked up, the tested form may be a part): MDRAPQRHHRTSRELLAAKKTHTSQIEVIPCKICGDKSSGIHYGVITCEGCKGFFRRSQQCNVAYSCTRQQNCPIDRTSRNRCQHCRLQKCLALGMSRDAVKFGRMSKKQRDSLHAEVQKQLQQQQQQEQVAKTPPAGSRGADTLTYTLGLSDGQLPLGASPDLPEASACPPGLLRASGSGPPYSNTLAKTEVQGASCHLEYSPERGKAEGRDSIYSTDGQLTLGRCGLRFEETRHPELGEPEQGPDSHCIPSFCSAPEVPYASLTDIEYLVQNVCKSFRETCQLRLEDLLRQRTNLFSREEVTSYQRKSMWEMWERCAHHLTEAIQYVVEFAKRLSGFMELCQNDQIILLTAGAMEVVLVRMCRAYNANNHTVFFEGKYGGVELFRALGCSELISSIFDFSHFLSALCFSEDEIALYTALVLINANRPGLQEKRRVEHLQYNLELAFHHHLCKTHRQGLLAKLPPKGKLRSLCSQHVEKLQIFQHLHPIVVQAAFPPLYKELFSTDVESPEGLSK
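Stable Schneider cell line, Gal4 DNA-binding domain fused to ROR gamma, UAS-luciferase. Cmpd 1 hr RT → CuSO4 700 uM final → 20 hr RT → luciferase reagent 10 min → luminescence.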
An asterisk follows results filed as active; ? = inconclusive; . = no result shown; [ ] = dose if it differs, or a comment. Sampled rows, rich in hits. Any-hit rate of the full collection: about 21%. Unless noted, calls follow the shape of the dose curve; as a rule, active = well fitted curve in the direction sought with a large enough effect; inconclusive = small, poorly fitted or top-dose-only effect, or another doubt; inactive = no such curve, though single readings can be large; an effect the other way counts as inactive or inconclusive. % is scaled to controls: 0 for no effect and ±100 for the full control effect.

SMILES	DT40 TDP1 no CPT	Gal4-VP16 FLuc	ELG1 repair inh	IL1B secr inh	TDP1 cell CPT	RORg inh
COc1ccc(CN(C(=O)Nc2ccc(C)c(F)c2)C2CCN(C(C)=O)CC2)cc1	-10%	.	.	.	-27%	.
COc1ccc(S(=O)(=O)N2c3cc(Cl)ccc3Oc3nc4ccccc4nc32)cc1	1.6µM*	8%	11%	45	0.73µM*	0%
Cc1cc2c(cc1C)N[C@]1(C[C@H]3CCC(=O)N4CC[C@@H](C1)[C@@H]34)C(=Nc1ccccc1C)N2	?	.	.	.	-81%	.
COc1ccc(CN(C)C(=O)CNC(=O)c2sc3ccccc3c2Cl)c(OC)c1	?	.	.	?	-27%	.
COc1cc(C(=O)NC(=S)Nc2ccc(Cc3ccncc3)cc2)cc(OC)c1OC	?	-18%	13µM*	-5	?	0%
CCc1nc2ccc(C(=O)NCCc3ccccn3)cn2c1N(CC)CCOC	?	.	.	-14	?	.
COc1ccc(CN2CCOc3ccc(CN4CCC(Oc5cccnc5)CC4)cc3C2)cc1	-29%	.	.	.	21µM*	.
CO[C@H]1O[C@@H]2O[C@@]3(C)CC[C@H]4[C@H](C)CC[C@@H]([C@H]1C)[C@@]24OO3	1.5µM*	.	.	.	2.7µM*	.
CC1SC(=NC(=O)c2ccncc2)NC1=O (stereo not drawn)	-5%	27%	-5%	1	0%	14%
CC(CCC(=O)O)C1CCC2C3C(O)C[C@@H]4CC(O)CC[C@@]4(C)C3CC(O)[C@]12C (stereo partly drawn)	-4%	-15%	.	.	-3%	-8%
CN(C)c1ccc(/C=C/c2cc[n+](C)c3ccc4ccccc4c23)cc1	?	.	.	.	0.089µM*	.
COc1ccccc1-c1ccnc(-n2ncc(C(=O)NCCc3ccccn3)c2C)n1	?	.	.	.	-2%[9.04 µM]	.
COc1ccc(NC(=O)c2c(-c3ccc(C)cc3)nnc3ccccc23)cc1OC	-20%	.	.	.	-15%	.
COc1ccc(CN2CCOc3ccc(CN4CCC(O)CC4)cc3C2)c(OC)c1OC	-22%	.	.	.	-22%	.
C[C@@H]1COC(=O)O1	.	-2%	.	.	.	-12%
COc1ccc(F)cc1-c1cc(C(=O)NCc2cc(C(F)(F)F)cc(C(F)(F)F)c2)[nH]n1	?	.	.	-12	18µM*	.
O=C(O)c1cc(=S)nc[nH]1	0%	.	.	8	-3%	.
CCCOc1ccc(NC(=O)CCC(=O)NC(C)c2ccccc2)cc1 (stereo not drawn)	10%	3%	-7%	18	-23%	-32%
CCOC(=O)C1=C(CSc2nc3c(cc2C#N)CCC3)OC(N)=C(C#N)C1c1ccccc1 (stereo not drawn)	?	-11%	2%	19	29µM*	-40%
CCOC(=O)CNC(=O)CNC(=O)c1nn(-c2ccc(OC)c(OC)c2)c(=O)c2ccccc12	-29%	-9%	-13%	-8	-18%	12%
COC(=O)NC(c1cccc(F)c1)[C@@]1(C(=O)OC)CCCC1=O (stereo partly drawn)	.	-3%[10 µM]	.	.	.	-17%[10 µM]
Cn1ncc(N=Cc2c(O)ccc3ccccc23)c1C(=O)Nc1cccc(Cl)c1	23µM*	12%	-9%	18	?	-33%
Cc1cc(OCc2cc(C(=O)NC3CCC3)no2)cc(C)c1Cl	?	-19%	5%	8	?	18%
CCc1c(C)sc2c1CCN(C(=O)Nc1cc(C)cc(C)c1)C2c1ccccc1 (stereo not drawn)	8.2µM*	.	.	.	3.7µM*	.
CC(C)Cc1nnc(NC(=O)CCC(=O)N2CCN(Cc3ccc(F)cc3)CC2)s1	-4%	-9%	?	41	?	16%
SMILES	DT40 TDP1 no CPT	Gal4-VP16 FLuc	ELG1 repair inh	IL1B secr inh	TDP1 cell CPT	RORg inh
O=[N+]([O-])c1cccc(/C=N/Nc2nc(NCc3ccccc3)nc(N3CCOCC3)n2)c1	?	-12%	7%	18	15µM*	-32%
COC(=O)[C@@]1(Cc2ccc(OC)cc2)[C@H]2c3cc(C(=O)N4CCCC4)n(Cc4cc(F)cc5c4OCOC5)c3C[C@H]2CN1C(=O)c1ccccc1	.	?	.	.	.	25%
OCC(O)C(O)[C@H](O[C@H]1OC(CO)C(O)C(O)C1O)[C@H](O)CO (stereo partly drawn)	3%	4%	.	.	-3%	-8%
O=C(Cn1nc2ccccc2n1)N1CCOc2ccc(CN3CCc4sccc4C3)cc2C1	-24%	.	.	.	-5%[9.04 µM]	.
Oc1ccc(/C=N/Nc2nc(N3CCCC3)nc(N3CCCC3)n2)cc1O	5.8µM*	-24%	-24%	34	?	?
CC(=O)C1CCC2C3CC(C)=C4CC(O)CCC4(C)C3CCC12C (stereo not drawn)	21µM*	.	.	-99*	3%	.
COc1ccccc1-c1ccnc(-n2ncc(C(=O)N3CCN(C(C)C)CC3)c2-c2ccco2)n1	-10%	.	.	.	8%[9.04 µM]	.
COc1ccc(OC)c(C2C(C(=O)c3ccccc3)=C(C)Nc3nc4ccccc4n32)c1 (stereo not drawn)	?	-11%	26%	25	-22%	7.1µM*
COC(=O)/C=C/c1ccccc1CN1[C@@H](CC(=O)OC)c2ccccc2S1(=O)=O	-9%	.	-1%	15	-24%	.
CC(C)(C)NC(=O)CSc1nc2ccc(NC(=O)CSc3nnnn3Cc3ccccc3)cc2s1	10µM*	11µM*	2.9µM*	-29	8.2µM*	-41%
O=C(NCCc1ccccc1)c1cc([N+](=O)[O-])ccc1N1CCOCC1	-23%	.	12%	-18	?	.
O=C(O)C1=CCC=CC1C(=O)O (stereo not drawn)	0%	.	.	-17	-8%	.
CCOC(=O)N1CCN(c2c(F)cc3[nH]c(=S)[nH]c3c2Br)CC1	18µM*	-2%	-6%	27	?	?
Cc1cc(NC(=O)CSc2ncc(C(=O)Nc3ccc(F)cc3)c(=O)n2C)no1	-13%	.	.	.	-10%	.
Cc1cc2c(nc1C)CCCN2C[C@H](C)O/N=C1/[C@H]2O[C@@H]2[C@@H](O)[C@H]2[C@H]1CCn1c(=O)n(-c3ccccc3)c(=O)n12	.	-5%[10 µM]	.	.	.	-20%[10 µM]
CN(C(=O)CSc1nnc(-c2ccc([N+](=O)[O-])cc2)o1)c1ccccc1	?	.	.	.	16µM*	.
CCCSc1ncc(Cl)c(C(=O)N2CCN(c3cccc(Cl)c3)CC2)n1	?	.	.	.	1.8µM*	.
COC(=O)C1CCN(C(=O)/C=C/c2ccc3c(c2)OCO3)CC1	16µM*	4%	?	23	?	-16%

Screening results deposited in PubChem BioAssay by National Center for Advancing Translational Sciences (NCATS).
